An excerpt weighted towards active compounds, which were near 3% of everything screened.
SKOV3 invasion = ovarian cancer metastasis inhibition, 3D TME model; 46,000 tested, 0.1% active; SKOV3ip1-GFP adhesion/invasion on 3D omental model, fluorescence; AID 1963576; Potency, µM (titrated, usually from 45.8 µM), for the others: at the highest dose activity change, negative = inhibition, hits mostly inhibitors;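 note: potency is the fitted concentration of half-maximal effect; plate controls were DMSO wells for no effect and tomatine positive control wells for full effect; nearly all actives have a fitted effect of over 65% in size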
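qHTS, 4-pt dose (0.36-46 umol/L); SKOV3ip1-GFP, 1,200 cells/well, no FBS; primary omental fibroblast/mesothelial co-culture 48 h pre-grown; 2 h RT + 16 h 37 C; PBS wash, 4% PFA; GFP count 488/509 nm.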
PMP22 txn prim = PMP22 gene transcription modulation. S16 Pmp22-F2sN Schwann cells, FLuc/NLuc coincidence luminescence, 24 h. 43,000 tested, 2% active. Potency, µM (series often up to 57.5 µM), for the others: at the highest dose activity change, negative = inhibition, most hits filed as inhibitors; active = clear falling dose curves in both reporters; inconclusive = both reporters move, but less clearly or upward; inactive = either reporter flat; the % is the NLuc reporter signal; note: potency is the fitted concentration of half-maximal effect; % is set by controls: 0 for no effect and ±100 for the full control effect
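Reporter cells (S16 Pmp22-F2sN, 500–1,000 per well) exposed to compounds for 24 h, 37C, 5% CO2; lysis with FLuc read after 10 min, then Stop&Glo and NLuc read after 10 min.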
p53null 39C tox = p53 null cell cytotoxicity, nonpermissive temperature. Potency, µM (titrated, usually from 46.1 µM), inactives show top-dose activity, negative = cell killing, hits mostly cytotoxic. 55,000 tested, 0.97% active. AID 904. H1299 p53-null (neo) cells, 39C, ATPlite viability, 24 h;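 note: potency is the fitted concentration of half-maximal effect; 0% = DMSO only and -100% = full killing by 100 µM tamoxifen; nearly all actives have a fitted effect of over 50% in size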
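ATP-luminescence viability readout (ATPlite, 20 min RT) after 24 hr compound treatment at 39C of H1299-neo or H1299-p53A138V cells; titration up to 46 uM; normalized to DMSO and 100 uM tamoxifen; Hill-fit AC50.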
p53null 32C tox = p53 null cell cytotoxicity, permissive temperature; H1299-neo p53 null cells, ATP luminescence, 24 h, 32C; Potency, µM (doses to about 46.1 µM), for inactives: at the top dose activity change, negative = cytotoxicity, hits mostly cytotoxic; 55,000 tested, 0.62% active;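 note: potency is the fitted concentration of half-maximal effect; 0% = DMSO only and -100% = full killing by 100 µM tamoxifen; nearly all actives have a fitted effect of over 55% in size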
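Cells lacking p53 (H1299-neo) are plated at 600 per well and allowed to settle overnight at 37C. Test compounds (up to 46 uM) are added and held 24 hours at 32C, then ATP is quantified by luminescence.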
pS6 MEF inh = reduces mTORC1 signaling in Tsc2 and p53 null MEF cells; Tsc2-/- p53-/- MEF, phospho-rpS6 immunofluorescence/PI, 24 h; Potency, µM (titrated, usually from 38.3 µM), inactives show at the highest dose activity change, negative = inhibition, most hits filed as inhibitors; 44,000 tested, 0.78% active; AID 493208;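 note: potency is the fitted concentration of half-maximal effect; plate controls were DMSO for no effect and rapamycin for full effect; nearly all actives have a fitted effect of over 50% in size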
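Tsc2-/-, p53-/- mouse embryonic fibroblasts (empty-vector line) exposed to compound 24 hrs at 37 C, fixed, immunostained for phospho-rpS6 and counterstained with propidium iodide. Acumen laser scanning gives % positive cells from Alexa 488/PI ratio, thresholded using 7.5 nM rapamycin; PI count gives viability.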
S16 viability = cytotoxicity in S16 Pmp22-F2sN Schwann cells; S16 Pmp22-F2sN Schwann cells viability, CellTiter-Glo, 24 h; Potency, µM (highest dose often 57.5 µM), inactives show at the top dose activity change, negative = cytotoxicity, most hits filed as cytotoxic; 43,000 tested, 0.48% active; AID 1508642; note: potency is the fitted concentration of half-maximal effect; % is set by controls: 0 for no effect and ±100 for the full control effect; nearly all actives have a fitted effect of over 65% in size
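Viability was measured by CellTiter-Glo luminescence (15 min, room temperature). This followed 24 h at 37 °C of compound exposure (23 nL pin transfer) in S16 Pmp22-F2sN Schwann cells, 500-1,000 per well.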
NLuc saturating = counter-screen for PMP22 expression modulators: NanoLuc inhibition, saturating substrate. Secreted NLuc enzyme (filtered S16 cell medium), Nano-Glo luminescence. shares compounds with PMP22 txn prim. Potency, µM (series often up to 57.5 µM), without a hit: top-dose activity change, negative = inhibition, most hits filed as inhibitors. AID 1508638. 690 tested, 4% active; note: potency is the fitted concentration of half-maximal effect; % is set by controls: 0 for no effect and ±100 for the full control effect
NLuc Km counter = NanoLuc inhibition at Km substrate, PMP22 artifact check; shares compounds with PMP22 txn prim; secreted NLuc enzyme, coelenterazine luminescence, Km conditions; Potency, µM (titrated, usually from 57.5 µM), without a hit: top-dose activity change, negative = inhibition, hits mostly inhibitors; 690 tested, 5% active; note: potency is the fitted concentration of half-maximal effect; % is set by controls: 0 for no effect and ±100 for the full control effect
FLuc ctr PMP22 = counter-screen for PMP22 expression modulators: firefly luciferase inhibition | shares compounds with PMP22 txn prim | purified P. pyralis FLuc, luminescence, 10 min | Potency, µM (titrated, usually from 57.5 µM), for the others: top-dose activity, negative = inhibition, hits mostly inhibitors | 690 tested, under 10 active | AID 1508640; note: % of control where 0% means no effect
Target sequence (P08659 whole entry, looked up): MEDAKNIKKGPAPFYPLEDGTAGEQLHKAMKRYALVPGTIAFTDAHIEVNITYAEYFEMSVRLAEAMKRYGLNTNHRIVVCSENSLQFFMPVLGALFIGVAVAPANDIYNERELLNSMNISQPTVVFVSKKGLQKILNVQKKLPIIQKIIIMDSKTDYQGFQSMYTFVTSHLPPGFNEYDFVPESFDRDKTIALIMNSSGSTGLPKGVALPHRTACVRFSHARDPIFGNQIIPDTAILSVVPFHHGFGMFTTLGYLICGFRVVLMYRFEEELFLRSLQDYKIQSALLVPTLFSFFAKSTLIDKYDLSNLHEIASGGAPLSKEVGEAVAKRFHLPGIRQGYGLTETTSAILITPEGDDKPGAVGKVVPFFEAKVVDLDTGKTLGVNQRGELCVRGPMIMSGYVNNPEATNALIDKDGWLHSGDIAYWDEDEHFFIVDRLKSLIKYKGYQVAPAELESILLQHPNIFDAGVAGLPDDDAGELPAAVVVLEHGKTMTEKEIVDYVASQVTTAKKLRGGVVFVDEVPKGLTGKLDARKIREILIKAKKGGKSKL
S16 viab conf = confirmation of cytotoxicity in S16 Pmp22-F2sN Schwann cells (luciferase reporters placed in the Pmp22 gene); 690 tested, 7% active; AID 1508641; Potency, µM (titrated, usually from 57.5 µM), for inactives: top-dose activity change, negative = viability loss, hits mostly cytotoxic; S16 Schwann cells viability, CellTiter-Glo ATP luminescence, 24 h; shares compounds with PMP22 txn prim; note: potency is the fitted concentration of half-maximal effect; % is set by controls: 0 for no effect and ±100 for the full control effect
PMP22 txn conf = confirmation of modulators of PMP22 gene transcription in S16 cells; 690 tested, 22% active; Potency, µM (doses to about 57.5 µM), for inactives: top-dose activity change, negative = inhibition, most hits filed as inhibitors; shares compounds with PMP22 txn prim; S16 Schwann cells Pmp22-F2sN, dual luciferase, 24 h; active = clear falling dose curves in both reporters; inconclusive = both reporters move, but less clearly or upward; inactive = either reporter flat; the % is the FLuc reporter signal; note: potency is the fitted concentration of half-maximal effect
PMP22 HiBiT cnf = confirmation of modulators of rat PMP22 protein expression; shares compounds with PMP22 txn prim; AID 1508647; Potency, µM (series often up to 27.9 µM), inactives show at the top dose activity change, negative = inhibition, most hits filed as inhibitors; S16 Schwann cells Pmp22-HiBiT, luminescence, 48 h; 95 tested, under 10 active
Target sequence (P25094 whole entry, looked up): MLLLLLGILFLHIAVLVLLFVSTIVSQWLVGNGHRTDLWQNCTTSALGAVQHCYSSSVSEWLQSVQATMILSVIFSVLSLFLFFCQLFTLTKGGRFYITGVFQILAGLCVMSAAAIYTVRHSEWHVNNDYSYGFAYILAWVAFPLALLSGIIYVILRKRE
* marks the source's active call; other numbers are inactive results; i = inactive; ? = inconclusive; . = no result shown; [ ] = dose if it differs, or a comment. Unless noted, calls come from the whole dose curve; as a rule, active = well fitted curve in the direction sought with a large enough effect; inconclusive = small, poorly fitted or top-dose-only effect, or another doubt; inactive = no such curve, though single readings can be large; an effect the other way counts as inactive or inconclusive.

SMILES | SKOV3 invasion | PMP22 txn prim | p53null 39C tox | p53null 32C tox | pS6 MEF inh | S16 viability | NLuc saturating | NLuc Km counter | FLuc ctr PMP22 | S16 viab conf | PMP22 txn conf | others
Cc1ccn2c(Nc3ccccc3C)c(-c3ccc(N4CCOCC4)cc3)nc2c1 | -8% | -21% | 7% | 22% | -1% | -7% | . | . | . | . | .
CC(C)c1ccc(OCC(=O)Nc2cc(-c3nc4ncccc4o3)ccc2Cl)cc1 | i | 13µM* | -11% | -2% | 0% | 21% | -5% | 5% | -9% | 3% | ?
COc1ccc(OC)c(NC(=O)Cn2cnc3onc(-c4ccc(Cl)cc4)c3c2=O)c1 | ? | 5.1µM* | -4% | 16% | 24% | -21% | -6% | 3% | 8% | -18% | ?
COc1ccc(N(C(=O)c2cc(OC)c(OC)c(OC)c2)S(=O)(=O)c2ccc(C)cc2)cc1 | 3% | 19µM* | 2% | 15% | 3% | ? | -21% | -1% | 0% | -20% | -16%
O=C(Nc1cccc(C(F)(F)F)c1)c1cc(-c2ccc(Cl)cc2)on1 | 17% | -23% | 16% | 1% | -25% | 21% | . | . | . | . | .
Cc1ccc(C(Nc2ccccn2)c2ccc3cccnc3c2O)cc1 (centres undefined) | -28% | ? | 4µM* | ? | -19% | 32µM* | . | . | . | . | .
Cc1cc(N2CCCCC2)nc2ccc(NC(=O)/C=C/c3ccccc3Cl)cc12 | -22% | ? | 3% | -2% | -15% | ? | . | . | . | . | .
CCOc1ccccc1NC(=O)c1c(NCc2ccc(C)o2)sc2c1CCC(C)C2 (centres undefined) | ? | 2% | -13% | 7% | -10% | 13% | . | . | . | . | .
Clc1ccc2c(N3CCN(CCCN4CCN(c5ccnc6cc(Cl)ccc56)CC4)CC3)ccnc2c1 | -4%[23.2 µM] | . | . | . | . | . | . | . | . | . | .
COCCNC(=O)c1cccc(Nc2nc3ccccc3n3nnnc23)c1 | -9% | 11µM* | 34% | -20% | 0% | 1% | -14% | ? | 1% | -18% | -30%
O=C(O)CCC=CCC[C@@H]1[C@H](N2CCCCC2)[C@@H](O)C[C@@H]1OCc1ccc(-c2ccccc2)cc1 | -3% | . | . | . | . | . | . | . | . | . | .
Cc1cccc(-c2nnc(SCC(=O)Nc3ccc(C)c(C)c3)o2)c1 | 2% | -25% | -6% | -10% | -10% | 0% | . | . | . | . | .
Cn1cc(C[C@@H](N)C(=O)O)c2ccccc21 | 6%[23.2 µM] | . | . | . | . | . | . | . | . | . | .
CCn1c(CN2CCCCC2)nc2cc(NC(=O)COc3ccccc3C(C)(C)C)ccc21 | -22% | 14µM* | -2% | 0% | -1% | 2% | -11% | 2% | 1% | 1% | ?
COc1ccc(CC2=NN3C([C@@H](CCc4ccccc4)[C@@H](C)O)=NC(C)C3C(=O)N2)cc1OC (some centres undefined) | -9% | . | . | . | . | . | . | . | . | . | .
CCC(=O)N1CCc2cc(S(=O)(=O)CCC(=O)N3CCN(c4ccc(Cl)cc4)CC3)ccc21 | 2% | 17µM* | -3% | 17% | -2% | -1% | ? | -4% | -3% | 12% | ?
O=C(CSc1nc2c(c(=O)[nH]1)CN(Cc1ccc(F)cc1)CC2)Nc1cccc(C(F)(F)F)c1 | -2% | ? | 13% | 0% | -1% | 14µM* | . | . | . | . | .
COc1ccc(CCNC(=O)c2ccc(Cn3c(=O)c4ccccc4n(Cc4cccc(Cl)c4)c3=O)cc2)cc1OC | 118% | ? | 20% | 15% | 12% | 7% | -16% | 3% | 1% | 3% | 3%
COc1ccc(-c2cc3c(C)nc(N)nc3n(C3CCC(OCCO)CC3)c2=O)cn1 (centres undefined) | -17% | . | . | . | . | . | . | . | . | . | .
CCOCCc1nn2c(=O)cc(COC(=O)c3ccccc3NC(=O)c3ccccc3F)nc2s1 | 2% | ? | 3% | -4% | 0% | 5% | -5% | -1% | 1% | -2% | -21%
CCOC(=O)c1ccccc1NC(=O)N1CCc2c(sc(C)c2CC)C1c1ccccc1 (centres undefined) | -1% | ? | 4% | -4% | 22% | 4% | . | . | . | . | .
CCc1ccc(C(=O)c2cn(CC(=O)Nc3ccc4c(c3)OCO4)c3ccc(Cl)cc3c2=O)cc1 | i | ? | ? | -20% | ? | -16% | . | . | . | . | .
Clc1ccc(C2(c3ccc(-c4cn[nH]c4)cc3)CCNCC2)cc1 | -13% | . | . | . | . | . | . | . | . | . | .
COc1ccc(Nc2c3c(nc4ccccc24)CCC3)cc1Cl | i | 10µM* | ? | -1% | ? | ? | -19% | -2% | 3% | -24% | ?
O=C(Cn1cc(C(=O)c2ccco2)c2ccccc21)Nc1ccccc1C(F)(F)F | 0% | 12µM* | -24% | -27% | -19% | -13% | -4% | 3% | 5% | 16% | 3%

Source: PubChem (National Center for Advancing Translational Sciences (NCATS))
